Values joined by “and” are separate entries in the source; they are usually repeats but may differ in a detail not shown here. Equal entries are not always repeated. Inconclusive results are not listed. The source holds several records for some structures; these can differ, active in one and inactive in another. Active and inactive are the calls of the source. Unless noted, calls follow the shape of the dose curve; as a rule, active = well fitted curve in the direction sought with a large enough effect; inconclusive = small, poorly fitted or top-dose-only effect, or another doubt; inactive = no such curve, though single readings can be large; an effect the other way counts as inactive or inconclusive. Residues, ends and D or L forms follow the SMILES beside them. *: point of attachment. Cbz = O=C(OCc1ccccc1)*
How the values were obtained:
[1] = NCATS anti-infectives library activity on HEK293 viability as a counter-qHTS vs the C. elegans viability qHTS (AID 1745854); also: potency is read from the fitted curve at half-maximal effect; as to activity change, negative = cytotoxicity: % is scaled to controls: 0 for no effect and ±100 for the full control effect
In short: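 HEK293 cells, 1500 per well, exposed 24 hr at 37C in 5% CO2 to compounds in a 1:5 titration, up to 41.7 uM final. Viability read as CellTiter-Glo luminescence after 10 min at room temperature.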

[2] = target: Glutathione peroxidase 1 (Homo sapiens) (UniProt P07203); assay: Primary qHTS Assay for Inhibitors of Recombinant Selenoprotein Glutathione Peroxidase 1 (GPX1) (AID 1845191); also: nearly all actives have a fitted effect of over 65% in size; also: potency is read from the fitted curve at half-maximal effect
In short: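 10 nM GPX1 + cpd, 30 min RT; start w/ 1 mM GSH, 0.5 mM cumene hydroperoxide, 0.5 mM NADPH, 100 nM GR, 0.01% BSA; buffer 50 mM Tris-HCl pH 7.5, 2 mM EDTA, 150 mM NaCl; Fl 340/450, 0 & 15 min.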

[3] = target: Phospholipid hydroperoxide glutathione peroxidase GPX4 (Homo sapiens) (UniProt P36969); assay: Primary qHTS Assay for Inhibitors of Recombinant Selenoprotein Glutathione Peroxidase 4 (GPX4) (AID 1845192); also: nearly all actives have a fitted effect of over 65% in size; also: potency is read from the fitted curve at half-maximal effect
In short: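 NADPH consumption, followed by fluorescence at 340/450 nm between 0 and 15 min, reports GPX4 activity via coupled glutathione reductase (100 nM). Enzyme 200 nM was pre-exposed to compound 30 min; 0.5 mM cumene hydroperoxide and 1 mM GSH served as substrates.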

[4] = Quantitative High-Throughput drug screen in 47 multiple myeloma cell lines against the NCATS MIPE library collection: Delta47_JCRB cell viability assay (AID 1918925; also: nearly all actives have a fitted effect of over 45% in size; also: potency is read from the fitted curve at half-maximal effect)
In short: (§1)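 qHTS of the MIPE 4.0 collection: 500 myeloma cells/well, 48 h drug exposure at 37C in 5% CO2, then CellTiter-Glo for 5 min at room temperature before luminescence reading.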

[5] = Quantitative High-Throughput drug screen in 47 multiple myeloma cell lines against the NCATS MIPE library collection: EJM_DSMZ cell viability assay (AID 1918926; also: nearly all actives have a fitted effect of over 30% in size; also: potency is read from the fitted curve at half-maximal effect)
In short: as §1

[6] = Quantitative High-Throughput drug screen in 47 multiple myeloma cell lines against the NCATS MIPE library collection: ARP1_JJKsccF8 cell viability assay (AID 1918928; also: nearly all actives have a fitted effect of over 40% in size; also: potency is read from the fitted curve at half-maximal effect;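 as to viability: 100% = DMSO only wells and 0% = medium only wells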)
In short: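 Here, 48 h treatment with MIPE 4.0 agents at 37 °C preceded an ATP luminescence read. Plating density was 500 cells per well.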

[7] = Quantitative High-Throughput drug screen in 47 multiple myeloma cell lines against the NCATS MIPE library collection: FR4_PLB cell viability assay (AID 1918924; also: nearly all actives have a fitted effect of over 35% in size; also: potency is read from the fitted curve at half-maximal effect)
In short: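 Primary qHTS used for cherry-picking: cells at 500/well, library compounds for 48 h (37C, 5% CO2), luminescent ATP assay.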

[8] = Quantitative High-Throughput drug screen in 47 multiple myeloma cell lines against the NCATS MIPE library collection: AMO1_DSMZ cell viability assay (AID 1918927; also: nearly all actives have a fitted effect of over 30% in size; also: potency is read from the fitted curve at half-maximal effect)
In short: as §1

[9] = target: Nicotinamide N-methyltransferase (Homo sapiens) (UniProt P40261); assay: Confirmatory Screen for Target Class Profiling of Small Molecule Inhibitors of Methyltransferases (AID 1745852); conditions: MTase-Glo luminescence, SAH detection, recombinant enzyme; measured here: NNMT max response; stronger effect = lower value
[10] = target: Phenylethanolamine N-methyltransferase (Homo sapiens) (UniProt P11086); assay: as above; conditions: MTase-Glo luminescence, SAH detection, recombinant enzyme; measured here: PNMT max response; stronger effect = lower value
[11] = target: Luciferin 4-monooxygenase (Photinus pyralis) (UniProt P08659); assay: Primary firefly luciferase (FLuc) qHTS assay for identification of artifact compounds. (AID 1845220); also: nearly all actives have a fitted effect of over 60% in size; also: potency is read from the fitted curve at half-maximal effect
In short: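 Cell-free, 1536-well qHTS. Buffer pH 7.6 with 0.01% Tween-20 and 0.05% BSA; 10 uM D-luciferin, 10 uM ATP; 10 nM P. pyralis luciferase; luminescence after 5 min.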

[12] = system: Nanoluciferase (engineered Oplophorus gracilirostris luciferase); assay: Primary Nanoluciferase (NLuc) qHTS assay for identification of artifact compounds. (AID 1845222);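 also: series mostly up to about 54 µM; 0% = DMSO and -100% = no enzyme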
In short: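 Compounds are pinned into diluted (1:55) conditioned medium of NLuc-expressing S16 cells and held 15 min at room temperature protected from light. Nano-Glo substrate follows, and luminescence is read 5 min later.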

[13] = Primary redox qHTS assay for identification of artifact compounds. (AID 1845223);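 also: 0% = DMSO and 100% = reference compound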
In short: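 Amplex Red (25 uM) and HRP (250 mU/mL) in HBSS, with compounds for 15 min, then 250 uM DTT for 30 min, room temperature, dark. Fluorescence 525/598 nm read; normalized to DMSO and 10 uM DA3003; Hill fit.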

[14] = Primary fluorescence-based thiol-reactive (MSTI) qHTS assay for identification of artifact compounds. (AID 1845221);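 also: series mostly up to about 54 µM; thiol-reactive compounds lower the probe fluorescence signal; nearly all actives have a fitted effect of over 65% in size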
In short: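 qHTS titration of compound; 4 uM MSTI, PBS pH 7.4, 2% DMSO; 1 h RT, dark; fluorescence 525/598 nm; normalized to Acetyl-MSTI and MSTI; 4-parameter Hill fit.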

[15] = NCATS anti-infectives library activity on the primary C. elegans qHTS viability assay (AID 1745855; calls by dose curve; also: potency is read from the fitted curve at half-maximal effect)
In short: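 Viability is taken from GFP fluorescence of PE254-GFP-FLuc C. elegans imaged by laser cytometry over 7 days. Ten L1 worms per well grow at 21 °C on TOP10 E. coli capsules with titrated compound; levamisole marks toxicity.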

[16] = Viability counterscreen for antagonist of constitutive androstane receptor (CAR) against the NCATS DSHEA and TCM libraries (AID 1794837);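 also: compound exposure lasted 24 h before viability reading; 0% is about no effect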
In short: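 Viability was measured by CellTiter-Fluor fluorescence (405/540 nm, 1 hr) in HepG2-CYP2B6-hCAR cells. Cells were co-treated 24 hr with 48 uM CITCO (final), antagonist mode, and test substances.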

[17] = Viability counterscreen for agonist of constitutive androstane receptor (CAR) against the NCATS DSHEA and TCM libraries (AID 1794838); also: 0% is about no effect
In short: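 Cell viability, from CellTiter-Fluor fluorescence (405/540 nm), was scored after a 24 h, 37C exposure of HepG2 cells carrying CYP2B6 reporter and hCAR to test substances in presence of 0.75 uM PK11195.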

[18] = target: Nuclear receptor subfamily 1 group I member 3 (Homo sapiens) (UniProt Q14994); assay: Primary qHTS for agonist of constitutive androstane receptor (CAR) against the NCATS DSHEA and TCM libraries (AID 1794839);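 also: HepG2 cells expressing human CAR with a CYP2B6 reporter plus PK11195 antagonist; luciferase reporter luminescence read with ONE-Glo; 0% is about no effect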
In short: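 Agonist mode in presence of hCAR antagonist PK11195 (0.75 µM final): test substances, 24 h, 37 °C, on HepG2-CYP2B6-hCAR cells. Same-well readouts: fluorescence viability, then ONE-Glo luminescence; CITCO as reference agonist.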

[19] = HepG2 viability counterscreen (readout 2: ATP content) against the NCATS DSHEA and TCM libraries (AID 1794840);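 also: HepG2 cells exposed to substances for about 24 h; 0% is about no effect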
In short: (§2)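 Readout 1: cellular protease activity, GF-AFC substrate (25 uM final, 30 min, fluorescence 380/510 nm). Readout 2: ATP content by CellTiter-Glo luminescence after 30 min at RT. Both follow ~24 h exposure of HepG2 cells (1,000/well) to substances.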

[20] = HepG2 viability counterscreen (readout 1: protease activity) against the NCATS DSHEA and TCM libraries (AID 1794841);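 also: cells exposed to compounds for about 24 h before the protease read; 0% is about no effect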
In short: as §2

Phenylethanolamine N-methyltransferase (Homo sapiens), sequence (P11086 whole entry, looked up): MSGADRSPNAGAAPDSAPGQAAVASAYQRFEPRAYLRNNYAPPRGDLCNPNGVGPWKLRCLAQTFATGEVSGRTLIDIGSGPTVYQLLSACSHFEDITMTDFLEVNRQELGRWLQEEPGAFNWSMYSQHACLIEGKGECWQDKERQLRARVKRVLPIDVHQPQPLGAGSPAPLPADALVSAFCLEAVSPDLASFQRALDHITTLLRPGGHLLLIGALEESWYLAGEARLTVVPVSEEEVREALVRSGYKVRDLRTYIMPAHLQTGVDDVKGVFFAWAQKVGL
Phospholipid hydroperoxide glutathione peroxidase GPX4 (Homo sapiens), sequence (P36969 whole entry, looked up): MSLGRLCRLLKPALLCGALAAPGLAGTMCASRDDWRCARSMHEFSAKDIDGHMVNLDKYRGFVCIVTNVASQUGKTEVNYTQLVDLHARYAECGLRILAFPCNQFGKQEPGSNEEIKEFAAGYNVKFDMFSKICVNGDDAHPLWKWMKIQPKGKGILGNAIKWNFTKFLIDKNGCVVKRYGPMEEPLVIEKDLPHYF
Nicotinamide N-methyltransferase (Homo sapiens), sequence (P40261 whole entry, looked up): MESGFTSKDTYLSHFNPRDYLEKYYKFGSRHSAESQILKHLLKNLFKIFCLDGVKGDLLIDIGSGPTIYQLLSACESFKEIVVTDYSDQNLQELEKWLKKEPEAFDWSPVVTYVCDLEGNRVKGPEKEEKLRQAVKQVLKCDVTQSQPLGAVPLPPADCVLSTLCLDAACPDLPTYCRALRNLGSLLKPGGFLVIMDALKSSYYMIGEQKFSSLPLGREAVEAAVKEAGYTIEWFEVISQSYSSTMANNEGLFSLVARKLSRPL
Glutathione peroxidase 1 (Homo sapiens), sequence (P07203 whole entry, looked up): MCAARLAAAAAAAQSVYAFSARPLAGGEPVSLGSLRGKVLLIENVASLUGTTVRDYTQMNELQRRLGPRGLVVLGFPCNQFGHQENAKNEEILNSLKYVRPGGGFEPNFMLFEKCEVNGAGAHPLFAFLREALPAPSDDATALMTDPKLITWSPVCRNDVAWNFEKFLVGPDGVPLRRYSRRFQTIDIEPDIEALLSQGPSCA
Nuclear receptor subfamily 1 group I member 3 (Homo sapiens), sequence (Q14994 whole entry, looked up): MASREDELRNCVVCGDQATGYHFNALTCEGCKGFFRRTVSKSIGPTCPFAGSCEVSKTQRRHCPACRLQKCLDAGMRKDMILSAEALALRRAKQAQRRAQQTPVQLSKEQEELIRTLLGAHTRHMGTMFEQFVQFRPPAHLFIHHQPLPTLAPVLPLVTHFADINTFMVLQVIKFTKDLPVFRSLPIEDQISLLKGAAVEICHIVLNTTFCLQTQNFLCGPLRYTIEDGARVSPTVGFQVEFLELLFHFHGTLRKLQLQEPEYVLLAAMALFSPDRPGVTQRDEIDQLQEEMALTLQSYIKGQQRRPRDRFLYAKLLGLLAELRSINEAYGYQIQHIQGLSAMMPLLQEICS

Cn1cc(CNCC2CCN(c3ncc(C(=O)NO)cn3)CC2)c2ccccc21
inactive: Potency [1] | Potency [2] | Potency [3]
active: Potency [4] 0.0743 µM | Potency [5] 0.0526 µM | Potency [6] 0.0166 µM

C=Cc1c(C)c2cc3nc(cc4[nH]c(cc5nc(cc1[nH]2)C(C)=C5CCC(=O)O)c(CCC(=O)OC)c4C)[C@@]1(C)C3=CC=C(C(=O)OC)[C@H]1C(=O)OC
inactive: Potency [1] | Potency [2] | Potency [3]
active: Potency [7] 0.662 µM | Potency [4] 0.132 µM | Potency [5] 0.0372 µM | Potency [8] 0.0935 µM | Potency [6] 0.743 µM

CCCc1nc(C(C)(C)O)c(C(=O)O)n1Cc1ccc(-c2ccccc2-c2nn[nH]n2)cc1
inactive: Potency [1] | Potency [2] | Potency [7] | Potency [4] | Potency [8] | Potency [6]
inactive and 17.8 µM (active): Potency [3]

c1ccc2c(Oc3nc(Nc4ccc(N5CCOCC5)cc4)c4ncn(C5CCCCC5)c4n3)cccc2c1
active: Potency [8] 9.35 µM
inactive: Potency [2] | Potency [3] | Potency [11] | outcome [12] | Potency [13] | Potency [7]
-3.02%: activity [10]
-22.9%: activity [9]

CN1CCc2c(c3ccccc3n2Cc2ccc(C(=O)NO)cc2)C1
inactive: Potency [2] | Potency [3] | Potency [11] | outcome [12] | Potency [13]
-22.2%: activity [10]
-7.28%: activity [9]
active: Potency [4] 18.7 µM | Potency [5] 18.7 µM | Potency [6] 18.7 µM

C=C[C@@H]1CN2CCC1C[C@H]2[C@H](O)c1ccnc2ccc(OC)cc12 (some centres undefined)
inactive: Potency [2] | Potency [3]

CCC(C(=O)O)C1CCC(C)C(C(C)C(O)C(C)C(=O)C(CC)C2OC3(C=CC(O)[C@@]4(CC[C@](C)(C5CC[C@@](O)(CC)C(C)O5)O4)O3)C(C)CC2C)O1 (some centres undefined)
active: Potency [4] 4.69 µM | Potency [5] 5.9 µM | Potency [8] 0.132 µM | Potency [6] 1.87 µM
inactive: activity change, negative = cytotoxicity [1] -17.2% [at 0.334 µM] | Potency [2] | Potency [3]

O=C(Nc1cc2cc[nH]c2cn1)c1ccccc1
-83.3%: activity [10]
-77.9%: activity [9]
inactive: Potency [2] | Potency [3] | Potency [14] | outcome [12] | Potency [13]
active: Potency [11] 2.39 µM | Potency [7] 14.8 µM | Potency [4] 9.35 µM | Potency [8] 10.5 µM

CCS(=O)(=O)Nc1ccc2[nH]c(O)c(C(=Nc3ccc(CN4CCCCC4)cc3)c3ccccc3)c2c1
inactive: Potency [2] | Potency [3]
active: Potency [1] 2 µM | Potency [7] 18.7 µM | Potency [4] 0.0526 µM | Potency [5] 6.62 µM | Potency [8] 0.148 µM | Potency [6] 0.743 µM

O=C1c2cccc(O)c2C(=O)c2c(O)cc(CO)cc21
active: Potency [2] 4.09 µM
inactive: Potency [1] | Potency [3] | Potency [7] | Potency [4] | Potency [5]

CN(C)c1ccc(C(=O)NCCCCCCC(=O)NO)cc1
active: Potency [7] 0.132 µM | Potency [4] 0.59 µM | Potency [5] 1.87 µM | Potency [8] 0.235 µM | Potency [6] 0.743 µM
inactive: Potency [1] | Potency [15] | Potency [2] | Potency [3]

CC(C)C[C@H](NC(=O)[C@@H](NC(=O)c1cccc(-c2ccccc2)n1)[C@@H](C)O)B(O)O
active: Potency [15] 2.05 µM | Potency [7] 0.0209 µM | Potency [4] 0.0166 µM | Potency [5] 0.0469 µM | Potency [6] 0.0166 µM
inactive: Potency [1] | Potency [2] | Potency [3] | Potency [11] | Potency [14] | outcome [12]

O=C1c2c(O)cccc2[C@@H]([C@@H]2O[C@H](CO)[C@@H](O)[C@H](O)[C@H]2O)c2cc(CO)cc(O)c21
inactive: outcome [16] | outcome [17] | outcome [18] | outcome [19] | outcome [20] | Potency [7] | Potency [5] | Potency [8] | Potency [6]

CC(C)C[C@@H](C=O)NC(=O)[C@H](CC(C)C)NC(=O)[C@H](CC(C)C)NC(=O)OCc1ccccc1 (Cbz-Leu-Leu-Leu-aldehyde)
active: Potency [7] 0.59 µM | Potency [4] 0.105 µM | Potency [5] 0.833 µM | Potency [8] 0.105 µM | Potency [6] 0.332 µM
inactive: Potency [15] | Potency [2] | Potency [3]

CCOC(=O)[C@@H](N)Cc1ccc(-c2cc(O[C@H](c3ccc(Cl)cc3-n3ccc(C)n3)C(F)(F)F)nc(N)n2)cc1
-6.64%: activity [10]
active: Potency [7] 23.5 µM | Potency [4] 23.5 µM | Potency [5] 18.7 µM | Potency [8] 9.35 µM | Potency [6] 14.8 µM
-31.8%: activity [9]
inactive: Potency [2] | Potency [3] | Potency [11] | Potency [14] | outcome [12] | Potency [13]

C[C@H](NCc1ccc(OCc2cccc(F)c2)cc1)C(N)=O
active: Potency [7] 16.6 µM | Potency [4] 2.09 µM | Potency [5] 9.35 µM | Potency [8] 9.35 µM | Potency [6] 7.43 µM
inactive: Potency [1] | Potency [2] | Potency [3]

C[C@@H](Cc1cc2c(c(C(N)=O)c1)N(CCCO)CC2)NCCOc1ccccc1OCC(F)(F)F
active: Potency [4] 11.8 µM
inactive: Potency [2] | Potency [3] | Potency [11] | Potency [14] | outcome [12] | Potency [13] | Potency [7] | Potency [5] | Potency [8] | Potency [6]

CCN(CC)Cc1ccc2cc(COC(=O)Nc3ccc(C(=O)NO)cc3)ccc2c1
active: Potency [7] 0.372 µM | Potency [4] 0.526 µM | Potency [8] 0.743 µM | Potency [6] 0.59 µM
-6.29%: activity [10]
inactive: Potency [2] | Potency [3] | Potency [11] | outcome [12] | Potency [13]
-7.87%: activity [9]
